# Where “and” joins values, the source holds several entries; their conditions need not be identical. Equal entries are not always repeated.
# Molecular target: Mitogen-activated protein kinase kinase kinase kinase 4 (Homo sapiens) (UniProt O95819);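 further: reported figure is an averaged inhibition value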
# Conditions: at 1 µM
# Mitogen-activated protein kinase kinase kinase kinase 4 (Homo sapiens), sequence (O95819 2-1239 limits assumed): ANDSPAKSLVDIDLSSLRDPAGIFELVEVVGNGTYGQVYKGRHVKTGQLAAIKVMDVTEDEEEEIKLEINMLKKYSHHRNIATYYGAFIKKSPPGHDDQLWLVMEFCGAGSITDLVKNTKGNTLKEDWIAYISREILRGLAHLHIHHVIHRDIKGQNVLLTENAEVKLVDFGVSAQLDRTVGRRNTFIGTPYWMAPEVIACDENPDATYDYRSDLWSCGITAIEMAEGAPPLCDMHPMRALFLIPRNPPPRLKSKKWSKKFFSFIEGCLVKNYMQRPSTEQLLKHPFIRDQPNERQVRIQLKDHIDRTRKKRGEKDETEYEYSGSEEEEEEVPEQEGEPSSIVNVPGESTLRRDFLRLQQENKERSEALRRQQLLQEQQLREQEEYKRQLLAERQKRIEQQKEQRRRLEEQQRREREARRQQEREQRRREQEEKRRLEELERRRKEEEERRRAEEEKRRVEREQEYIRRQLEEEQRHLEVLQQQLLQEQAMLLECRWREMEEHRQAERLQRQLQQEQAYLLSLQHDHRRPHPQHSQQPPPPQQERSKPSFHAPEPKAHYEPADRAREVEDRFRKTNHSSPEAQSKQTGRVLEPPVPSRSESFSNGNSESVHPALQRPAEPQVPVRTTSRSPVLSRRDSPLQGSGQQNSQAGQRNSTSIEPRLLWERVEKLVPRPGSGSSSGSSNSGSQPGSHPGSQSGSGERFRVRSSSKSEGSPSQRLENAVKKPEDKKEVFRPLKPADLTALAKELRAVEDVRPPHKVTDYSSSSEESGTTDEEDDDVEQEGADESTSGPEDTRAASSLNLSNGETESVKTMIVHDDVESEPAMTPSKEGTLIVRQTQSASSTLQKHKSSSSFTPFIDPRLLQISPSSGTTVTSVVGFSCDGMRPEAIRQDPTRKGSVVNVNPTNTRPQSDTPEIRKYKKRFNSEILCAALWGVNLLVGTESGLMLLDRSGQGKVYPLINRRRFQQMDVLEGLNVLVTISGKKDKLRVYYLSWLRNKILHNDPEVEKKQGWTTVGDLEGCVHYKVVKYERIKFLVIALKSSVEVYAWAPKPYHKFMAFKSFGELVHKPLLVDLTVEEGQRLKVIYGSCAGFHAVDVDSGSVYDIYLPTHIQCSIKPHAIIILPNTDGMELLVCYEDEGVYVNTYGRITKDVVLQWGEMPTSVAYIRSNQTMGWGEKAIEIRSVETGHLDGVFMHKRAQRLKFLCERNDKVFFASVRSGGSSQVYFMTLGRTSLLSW
row,SMILES,inhibition [%]
1,COc1cc(N2CCN(C(C)C)CC2)ccc1Nc1nc(Nc2cccc(F)c2C(=O)O)c2cc[nH]c2n1,10.1
2,Cn1c(-c2nonc2N)nc2cnccc21,26.2
3,Fc1cccc(COc2ccc(Nc3ncncc3C#Cc3ccccc3)cc2Cl)c1,15
4,CN(c1ccc(NC(=O)NCCN2CCOCC2)cc1)c1ccnc(Nc2ccc(CS(C)(=O)=O)cc2)n1,14.7
5,COc1cc(Nc2ncc(-c3ccccc3)o2)cc(OC)c1,18.8
6,COC(=O)Nc1nc2ccc(Oc3ccc(NC(=O)Nc4cc(C(F)(F)F)ccc4F)cc3)cc2s1,8.34
7,c1ccc(-c2n[nH]cc2-c2ccnc(-c3ccc(OCCn4ccnc4)cc3)c2)nc1,81.8
8,OCCCNc1nccc(-c2c(-c3ccc(F)cc3)nn3cc(C(F)(F)F)ccc23)n1,21.4
9,O=C(O[C@H]1CN[C@H](C#Cc2cc3ncnc(Nc4ccc5c(ccn5Cc5cc(F)ccc5F)c4)c3s2)C1)N1CCOCC1,5.63
10,NC(=O)c1ccc2c(-c3ccnc(NCCCO)n3)c(-c3ccc(F)cc3)nn2c1,51.7
11,FC(F)(F)CNc1nccc(-c2cnn3ncccc23)n1,3.37
12,CS(=O)(=O)Nc1ccc(-c2cc(-c3ccccc3)cc(C(N)=O)c2N)cc1,16.6
13,CS(=O)(=O)CCNCc1ccc(-c2ccc3ncnc(Nc4ccc(OCc5cccc(C(F)(F)F)c5)cc4)c3c2)o1,6.36
14,COc1cccc(Nc2nccc(-c3cnn4ncccc34)n2)c1,63.2

# Molecular target: Dual specificity mitogen-activated protein kinase kinase 1 (Homo sapiens) (UniProt Q02750);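 further: reported value is a mean percent inhibition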
# Sequence (Q02750 whole entry): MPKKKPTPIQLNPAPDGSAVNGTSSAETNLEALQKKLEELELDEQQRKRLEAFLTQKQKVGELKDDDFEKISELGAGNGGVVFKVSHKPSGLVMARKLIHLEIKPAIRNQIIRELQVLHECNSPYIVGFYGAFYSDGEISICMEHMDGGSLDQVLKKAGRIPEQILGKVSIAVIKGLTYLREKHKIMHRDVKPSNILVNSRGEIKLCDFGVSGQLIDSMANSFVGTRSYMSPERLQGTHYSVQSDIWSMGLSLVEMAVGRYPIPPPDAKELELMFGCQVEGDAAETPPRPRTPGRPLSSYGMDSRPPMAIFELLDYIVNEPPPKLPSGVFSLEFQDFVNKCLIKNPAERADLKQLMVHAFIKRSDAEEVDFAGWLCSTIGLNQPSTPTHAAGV
# Conditions: at 0.1 µM
row,SMILES,inhibition
1,NS(=O)(=O)c1ccc(N/N=C2\C(=O)Nc3ccc(C(=O)NCc4ccncc4)cc32)cc1,15.6%
2,CCCNc1cccc(-n2ncc3c(N/N=C/c4ccncc4)ncnc32)c1,1.7%
3,c1cnn2ncc(-c3ccnc(NCCCN4CCOCC4)n3)c2c1,4.91%
4,O=C(Nc1n[nH]c2nnc(-c3cccnc3)cc12)C1CC1,0.74%
5,COC(=O)Nc1nc2cc(Oc3ccc(NC(=O)Nc4ccccc4)cc3)ccc2[nH]1,3.88%
6,Fc1ccc(Nc2nccc(-c3c(-c4ccc(C(F)(F)F)cc4)nn4ncccc34)n2)cc1F,3.85%
7,CCS(=O)(=O)c1ccc(OC)c(Nc2ncc(-c3cccc(F)c3)o2)c1,4.98%
8,CN1CCC(C(=O)Nc2n[nH]c3nc(-c4ccc(O)cc4)c(Br)cc23)CC1,6.37% and 2.39%
9,CC1=C(C(=O)Nc2ccc3[nH]nc(C)c3c2)C(c2ccc(C(F)(F)F)cc2)CC(=O)N1 (stereo not given),6.17%
10,COc1cccc(-n2ncc3c(N/N=C/c4ccc(C(=O)NCCN(C)C)cc4)ncnc32)c1,2.77%
11,N#Cc1ccc2c(-c3ccnc(NC4CC4)n3)c(-c3ccc(F)cc3)nn2c1,0.85%
12,COc1ccc(Nc2ncc(-c3ccccc3)o2)cc1OC,0.51%
13,Nc1nccc(-c2c(-c3ccc(F)cc3)ncn2C2CCNCC2)n1,-1.59% and 0.76%
14,Cc1cc(O)cc(C)c1/C=C/c1cncc(C(N)=O)c1,2.17%
15,N#Cc1cccc(Nc2ncc(-c3ccccc3)o2)c1,2.21%
16,CC1=C(C(=O)Nc2ccc3[nH]ncc3c2)C(c2ccc(F)cc2)N=C(c2ccc(C(F)(F)F)nc2)N1 (stereo not given),-0.07%

row,SMILES,inhibition
1,COc1cc2c(cc1Nc1nc(Nc3cccc(F)c3C(N)=O)c3cc[nH]c3n1)N(C(=O)CN1CCN(C(C)C)CC1)CC2,0.13%
2,COc1cc(N2CCN(C(C)C)CC2)ccc1Nc1nc(Nc2cccc(F)c2C(=O)O)c2cc[nH]c2n1,4.86%
3,Cn1c(-c2nonc2N)nc2cnccc21,4.67%
4,Fc1cccc(COc2ccc(Nc3ncncc3C#Cc3ccccc3)cc2Cl)c1,6%
5,CN(c1ccc(NC(=O)NCCN2CCOCC2)cc1)c1ccnc(Nc2ccc(CS(C)(=O)=O)cc2)n1,5.04%
6,COc1cc(Nc2ncc(-c3ccccc3)o2)cc(OC)c1,4.41%
7,COC(=O)Nc1nc2ccc(Oc3ccc(NC(=O)Nc4cc(C(F)(F)F)ccc4F)cc3)cc2s1,0.28%
8,c1ccc(-c2n[nH]cc2-c2ccnc(-c3ccc(OCCn4ccnc4)cc3)c2)nc1,5.95%
9,OCCCNc1nccc(-c2c(-c3ccc(F)cc3)nn3cc(C(F)(F)F)ccc23)n1,1.92%
10,O=C(O[C@H]1CN[C@H](C#Cc2cc3ncnc(Nc4ccc5c(ccn5Cc5cc(F)ccc5F)c4)c3s2)C1)N1CCOCC1,5.1%
11,NC(=O)c1ccc2c(-c3ccnc(NCCCO)n3)c(-c3ccc(F)cc3)nn2c1,6.94%
12,FC(F)(F)CNc1nccc(-c2cnn3ncccc23)n1,1.61%
13,CS(=O)(=O)Nc1ccc(-c2cc(-c3ccccc3)cc(C(N)=O)c2N)cc1,3.57%
14,CS(=O)(=O)CCNCc1ccc(-c2ccc3ncnc(Nc4ccc(OCc5cccc(C(F)(F)F)c5)cc4)c3c2)o1,3.29%
15,COc1cccc(Nc2nccc(-c3cnn4ncccc34)n2)c1,3.11%

# Source: ChEMBL document CHEMBL1961873, “Compounds: GSK PKIS; Assays: Nanosyn kinase panel” (2012)
